These results are taken from PubChem BioAssay (Tox21).

“And” between values parts separate entries of the source, which are not always exact repeats. Identical values can stand only once. Results filed as inconclusive are left out. A structure can be active in one record and inactive in another. The source made the active and inactive calls. Unless noted, the call rests on the fitted dose curve; in most records, active means well fitted curve in the direction sought with a large enough effect in the repeat runs; inconclusive means weak or mixed curves; inactive means no such curve, though single readings can be large; an effect the other way counts as inactive or inconclusive.

Experiment [1] can be described thus: qHTS assay for small molecule agonists of the p53 signaling pathway (AID 651631; calls by dose curve; further: nearly all actives have a fitted effect of over 15% in size; further: potency means the concentration at half of the fitted maximal effect). The procedure, abridged:
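We treat p53RE-bla HCT-116 cells with compounds for 16 h at 37 °C, add LiveBLAzer B/G FRET substrate for 2 h at room temperature, and measure fluorescence intensity.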
For orientation: Quantitative high-throughput screening tests each substance at several concentrations.

The nature of experiment [2]: qHTS assay for small molecules that induce genotoxicity in human embryonic kidney cells expressing luciferase-tagged ATAD5 (AID 651632). Further: nearly all actives have a fitted effect of over 15% in size. A digest of the protocol:
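HEK293T cells carrying luciferase-tagged ATAD5 were given compound or DMSO vehicle and incubated 16 hr at 37C, 5% CO2. Luciferase activity was read after 30 min at room temperature with Amplite; a rise signals genotoxic stress.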

Experiment [3] is described as follows: qHTS assay for small molecule agonists of the p53 signaling pathway - cell viability (AID 651633; calls by dose curve;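 further: p53RE-bla HCT reporter cells with a stable beta-lactamase p53 reporter; series mostly up to about 83 µM; nearly all actives have a fitted effect of over 30% in size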). A digest of the protocol: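 Viability counter-read: CellTiter-Glo luminescence (30 min, room temperature) in the same p53RE-bla plates. These plates had been exposed to compounds for 16 h at 37 C.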
A short description of experiment [4]: qHTS assay for small molecules that induce genotoxicity in human embryonic kidney cells expressing luciferase-tagged ATAD5 - cell viability (AID 651634; calls by dose curve; further: nearly all actives have a fitted effect of over 25% in size; further: potency means the concentration at half of the fitted maximal effect). The procedure, abridged: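 HEK293T cells carrying luciferase-tagged ATAD5, 2,000 cells/well, exposed to compound for 15.5 hr at 37C. Viability read as live-cell protease activity by CellTiter-Fluor fluorescence after 30 min at 37C.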

A short description of experiment [5]: qHTS assay for small molecule disruptors of the mitochondrial membrane potential - cell viability (AID 720634; calls by dose curve;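 further: human HepG2 liver cancer cells; series mostly up to about 83 µM; nearly all actives have a fitted effect of over 20% in size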). The procedure, abridged:
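HepG2 cells, 2,000 per well, attached overnight, then treated 1 hr at 37 C, 5% CO2. Viability read as ATP by CellTiter-Glo luminescence after 30 min at room temperature. Read in the same wells as the m-MPI membrane-potential dye assay.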

The nature of experiment [6]: qHTS assay for small molecule disruptors of the mitochondrial membrane potential (AID 720635). Further: potency means the concentration at half of the fitted maximal effect. The procedure, abridged:
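Mitochondrial membrane potential tracked with Mito-MPS dye, red aggregates (ex 540/em 590 nm) against green monomers (ex 490/em 535 nm). Compound treatment 1 hr at 37C, dye 30 min in HepG2.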

The nature of experiment [7]: qHTS assay to test for compound auto fluorescence at 590 nm (red) in HepG2 cells (AID 720674). The procedure, abridged: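 1 hr compound incubation on HepG2 cells, 37 C, 5% CO2; plate read ex 540 nm / em 590 nm; intensities reported as Rose Bengal sodium equivalents.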
Experiment [8] can be described thus: qHTS assay to test for compound auto fluorescence at 535 nm (green) in HepG2 cells (AID 720675).
The nature of experiment [9]: qHTS assay to test for compound auto fluorescence at 460 nm (blue) in HEK293 cells (AID 720678). The procedure, abridged: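 Blue read-out at excitation 405 nm and emission 460 nm follows overnight compound exposure of HEK293 cells at 37C in 5% CO2. Activity is given as auto fluorescence equivalency to triamterene.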
Experiment [10] can be described thus: qHTS assay to test for compound auto fluorescence at 590 nm (red) in HEK293 cells (AID 720679). The procedure, abridged:
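Red channel, Ex/Em 540/590nm; signal expressed as equivalency to Rose Bengal sodium. HEK293, 2,000 cells/well, 10% dialyzed FBS; 23 nL compound pinned after 4-5 hr attachment; overnight 37C/5% CO2 before reading.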

For `CC(C)C[C@H](NC(=O)[C@@H](COC(C)(C)C)NC(=O)[C@H](Cc1ccc(O)cc1)NC(=O)[C@H](CO)NC(=O)[C@H](Cc1c[nH]c2ccccc12)NC(=O)[C@H](Cc1cnc[nH]1)NC(=O)[C@@H]1CCC(=O)N1)C(=O)N[C@@H](CCCN=C(N)N)C(=O)N1CCC[C@H]1C(=O)NNC(N)=O`, the Potency entry in experiment [1], in [2], in experiment [3], in experiment [4], in experiment [5] and in experiment [6] was “inactive” throughout. The Potency result in experiment [8] and in experiment [9] was “inactive” in each case. In addition, the call in experiment [7] and in experiment [10] was inactive.

In the case of `NC(N)=NCc1cccc(I)c1`, the Potency result in experiment [1], in [2], in [3], in experiment [4], in [5] and in [6] was “inactive” in each case. In addition, the Potency entry in [8] is “inactive”. Besides, the molecule was called inactive in experiment [7] and in experiment [10].

With `CCCOC(=O)c1ccccc1O`, the Potency result in [1], in experiment [2], in experiment [3], in experiment [4], in experiment [5] and in experiment [6] was “inactive” each time. The Potency entry in [8] and in experiment [9] was “inactive” throughout. Further, the call in experiment [7] and in experiment [10] was inactive.

In the case of `O=C1CCC/C=C\CCCCCCCCCC1`, the Potency entry in experiment [1], in experiment [2], in experiment [3], in experiment [4], in experiment [5] and in [9] was “inactive” each time. Also, the Potency in [6] is 68.6 µM (active). The result in [7] and in [10] was inactive.

For `CC(C)=CCC/C(C)=C/CC/C(C)=C/CC/C(C)=C/CC1=C(C)C(=O)c2ccccc2C1=O`, the Potency result in experiment [1], in experiment [2], in [3], in experiment [4], in [5] and in experiment [9] was “inactive” throughout. Besides, the Potency result in experiment [6] is “inactive and 13.3 µM (active)”. The outcome in [7] and in experiment [10] was inactive.

As for `CNC(=O)OCc1cccc(COC(=O)NC)n1`, the Potency result in experiment [1], in [2], in experiment [3], in [4], in experiment [5] and in experiment [6] was “inactive” in each case. Moreover, the Potency result in experiment [9] is “inactive”. For the same molecule, the result in [7] and in experiment [10] was inactive.

On to `CC(C)Cc1ccc([C@H](C)C(=O)O)cc1`, for which the Potency result in experiment [1], in experiment [2], in [3], in experiment [4], in experiment [5] and in experiment [6] was “inactive” in each case. Further, the Potency result in experiment [8] and in experiment [9] was “inactive” throughout. For the same molecule, the molecule was called inactive in experiment [7] and in [10].

For the molecule `CN(Cc1ccccc1)Cc1ccccc1`, the Potency result in [1], in [2], in [3], in experiment [4], in experiment [5] and in experiment [6] was “inactive” in each case. Also, the Potency entry in experiment [8] and in experiment [9] was “inactive” each time. The outcome in experiment [10] was inactive.

For the molecule `CSCC[C@H](NC(=O)[C@H](Cc1ccc(OS(=O)(=O)O)cc1)NC(=O)[C@@H](N)CC(=O)O)C(=O)NCC(=O)N[C@@H](Cc1c[nH]c2ccccc12)C(=O)N[C@@H](CCSC)C(=O)N[C@@H](CC(=O)O)C(=O)N[C@@H](Cc1ccccc1)C(N)=O`, the Potency result in experiment [1], in experiment [2], in experiment [3], in experiment [4], in experiment [5] and in experiment [6] was “inactive” each time. Further, the Potency result in [8] and in experiment [9] was “inactive” in each case. Also, the call in experiment [7] and in experiment [10] was inactive.

For the molecule `CCOC(=O)[C@H](CCc1ccccc1)N[C@@H](C)C(=O)N1[C@H](C(=O)O)C[C@H]2CCCC[C@@H]21`, the Potency entry in experiment [1], in [2], in experiment [3], in [4], in experiment [5] and in [6] was “inactive” throughout. Also, the Potency result in experiment [8] is “inactive”. Besides, the molecule was called inactive in [7] and in experiment [10].

Turning to `CC(C)(O/N=C(\C(=O)N[C@@H]1C(=O)N2C(C(=O)[O-])=C(C[n+]3ccccc3)CS[C@H]12)c1csc(N)n1)C(=O)O`, the Potency entry in [1], in [2], in experiment [3], in [4], in experiment [5] and in [6] was “inactive” throughout. In addition, the Potency result in experiment [8] is “inactive”. Also, the result in experiment [7] and in experiment [10] was inactive.

As to `CCCCCN=C(N)N/N=C/c1c[nH]c2ccc(OC)cc12`, the Potency entry in [1], in experiment [2], in experiment [3], in experiment [4], in [5] and in experiment [6] was “inactive” throughout. Moreover, the Potency entry in experiment [9] is “inactive”. For the same molecule, the call in experiment [7] and in experiment [10] was inactive.

In the case of `Cc1ncc(C[n+]2csc(CCOP(=O)(O)O)c2C)c(N)n1`, the Potency entry in experiment [1], in experiment [2], in experiment [3], in [4], in experiment [5] and in experiment [6] was “inactive” in each case. Besides, the Potency entry in experiment [8] and in [9] was “inactive” throughout. For the same molecule, the call in experiment [7] and in [10] was inactive.

Consider `O=C1c2ccccc2C(=O)C1c1ccc(F)cc1`, for which the Potency entry in [1], in experiment [2], in [3], in [4], in experiment [5] and in [6] was “inactive” throughout. Besides, the Potency result in experiment [9] is “inactive”. For the same molecule, the molecule was classed as inactive in experiment [7] and in experiment [10].

As to `CCN(CC)C(=O)c1cccnc1`, the Potency result in experiment [1], in experiment [2], in [3], in experiment [4], in experiment [6] and in [8] was “inactive” throughout. Further, in [9], the Potency entry was “inactive”. Besides, the result in [7] and in [10] was inactive.

For the molecule `CC[C@H]1OC(=O)C[C@@H](O)[C@H](C)[C@@H](O[C@@H]2O[C@H](C)[C@@H](O)[C@H](N(C)C)[C@H]2O)[C@@H](CCN2C[C@H](C)C[C@H](C)C2)C[C@@H](C)C(=O)/C=C/C(C)=C/[C@@H]1CO[C@@H]1O[C@H](C)[C@@H](O)[C@@H](OC)[C@H]1OC`, the Potency entry in experiment [1], in [2], in [3], in [4], in experiment [5] and in experiment [6] was “inactive” each time. The Potency entry in experiment [8] and in experiment [9] was “inactive” throughout. Moreover, the outcome in experiment [10] was inactive.

As to `CCN1CCCC1CNC(=O)c1cc(S(=O)(=O)CC)ccc1OC` (centres undefined), the Potency result in [1], in [2], in [3], in experiment [4], in experiment [6] and in experiment [8] was “inactive” each time. Moreover, in [9], the Potency result was “inactive”. The molecule was classed as inactive in experiment [7] and in experiment [10].

As for `OCl`, the Potency entry in experiment [1], in experiment [2], in experiment [3], in experiment [4], in experiment [5] and in experiment [6] was “inactive” each time. In experiment [8], the Potency entry was “inactive”. Moreover, the result in experiment [10] was inactive.

Take `COC(=O)C[C@](O)(CCCC(C)(C)O)C(=O)O[C@@H]1C(OC)=CC23CCCN2CCc2cc4c(cc2[C@H]13)OCO4` (some centres undefined): the Potency in [1] was 0.0335 µM (active); in [4] it was 26.6 nM (active) and 23.7 nM (active). The Potency result in experiment [2], in experiment [3], in experiment [5] and in experiment [9] was “inactive” in each case. Further, the result in experiment [7] and in [10] was inactive.

In the case of `O=C(O)[C@H]1CN(C/C=C/P(=O)(O)O)CCN1`, the Potency result in [1], in experiment [2], in experiment [3], in experiment [4], in [6] and in experiment [8] was “inactive” in each case. Further, in experiment [9], the Potency result was “inactive”. In addition, the result in experiment [7] and in [10] was inactive.

Turning to `Cc1cc(-c2ccc(N=Nc3ccc4c(S(=O)(=O)O)cc(S(=O)(=O)O)c(N)c4c3O)c(C)c2)ccc1N=Nc1ccc2c(S(=O)(=O)O)cc(S(=O)(=O)O)c(N)c2c1O`, the Potency result in experiment [1], in experiment [2], in experiment [3], in experiment [5], in experiment [8] and in experiment [9] was “inactive” each time. In addition, the Potency in experiment [4] was 13.3 µM (active). In addition, the call in [7] and in experiment [10] was inactive.

As to `C=C(Nc1ccc(OCC)cc1)Nc1ccc(OCC)cc1`, the Potency entry in experiment [1], in experiment [2], in experiment [3], in [4], in experiment [5] and in [8] was “inactive” each time. Further, in experiment [9], the Potency result is “inactive”. Also, the result in [7] and in [10] was inactive.

For `CC(=O)O[C@H]1C[C@@H]2CC[C@@H]3[C@H](CC[C@@]4(C)[C@H]3C[C@H]([N+]3(C)CCCCC3)[C@@H]4OC(C)=O)[C@@]2(C)C[C@@H]1[N+]1(C)CCCCC1`, the Potency entry in [1], in experiment [2], in [3], in experiment [4], in experiment [5] and in [8] was “inactive” each time. Moreover, the result in experiment [7] and in [10] was inactive.
